Data on 44 compounds can be found in PubChem BioAssay (NCATS).

Inconclusive results are not listed. Entries that show only a call come without a potency. A number with no mark means an inactive call. Active and inactive are the calls of the source. Calls follow the shape of the dose curve; as a rule, active = well fitted curve in the direction sought with a large enough effect; inconclusive = small, poorly fitted or top-dose-only effect, or another doubt; inactive = no such curve, though single readings can be large; an effect the other way counts as inactive or inconclusive.

Experiment [1] concerns Zika virus NS2B-NS3 protease. The experiment in a line: Primary screen GU AMC qHTS for Zika virus inhibitors (AID 1347154). Also: nearly all actives have a fitted effect of over 70% in size. Also: potency is read from the fitted curve at half-maximal effect. The procedure, abridged: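 Fluorogenic AMC-substrate cleavage by noncovalent NS2B-NS3 protease complex (25 nM, pH 8.0 Tris buffer with Tween 20) followed for 15 minutes at room temperature (~20% conversion). Percent inhibition from ex340/em450 signal change, fitted by 4-parameter Hill equation.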

The nature of experiment [2]: Confirmatory screen NINDS Rhodamine qHTS for Zika virus inhibitors (AID 1347161). Also: nearly all actives have a fitted effect of over 60% in size. Also: potency is read from the fitted curve at half-maximal effect. The procedure, abridged:
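Aprotinin served as in-plate control. Conditions: 25 nM linked NS2B-NS3, pH 8.0 Tris buffer, titrated compounds, 15 min preincubation and 15 min reaction with 1.5 microM Rhod110 substrate at room temperature.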

For experiment [3], the system named is Zika virus NS2B-NS3 protease (linked). Description: 384 well plate NINDS AMC confirmatory qHTS for Zika virus inhibitors (AID 1347163). Also: nearly all actives have a fitted effect of over 50% in size. Also: potency is read from the fitted curve at half-maximal effect. The procedure, abridged:
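Enzyme (5, 30 or 60 nM final) first met test compounds for ~15 min. The AMC-tagged peptide Ac-VKTGKR-AMC followed at 30 microM. Fluorescence was then recorded at 25 min and scaled against no-enzyme and no-inhibitor wells.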

For experiment [4], the system named is Zika virus NS2B-NS3 protease (linked construct). The experiment in a line: 384 well plate NINDS Rhodamine confirmatory qHTS for Zika virus inhibitors (AID 1347164).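 Also: fluorescence from protease cleavage of Ac-LKRR-rhodamine 110 substrate; nearly all actives have a fitted effect of over 65% in size.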 Also: potency is read from the fitted curve at half-maximal effect. The procedure, abridged:
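Linked protease at a final 5 nM, 30 nM or 60 nM was preincubated ~15 min with compounds, then given 10 microM Ac-LKRR-Rhodamine 110. Fluorescence (ex 485/em 538 nm) after 25 min in the dark at room temperature.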
In general terms: In qHTS, concentration-response curves come from the screen itself.

Experiment [5] addresses Lysine-specific demethylase 5B (Homo sapiens) (UniProt Q9UGL1). The experiment in a line: Optimization screen for KDM5B Histone Demethylases FDH coupled qHTS against the LOPAC library (AID 1347166). To be noted: KDM5B demethylation, FDH-coupled NADH fluorescence (FDH is formaldehyde dehydrogenase); at 57.5 µM (top of the series). The procedure, abridged: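 KDM5BDeltaAP (200nM final) in 50mM HEPES pH 7.5, 0.01% Tween-20 was preincubated with compound for 10 min at room temperature. A substrate mix of 12.5uM H3K4Me3, 25uM a-ketoglutarate, ascorbate, Fe2+, NAD+ and formaldehyde dehydrogenase was then added. NADH fluorescence (340/450 nm) was read initially and after 30 min.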

The nature of experiment [6]: Vero cells viability qHTS for Zika virus inhibitors (AID 1347167). Also: potency is read from the fitted curve at half-maximal effect. The procedure, abridged:
(§1)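 Luminescent ATP readout (CellTiter Glo) after 30 min at 37 degrees C gives viability; cells in DMEM + 4% FBS were treated 24 to 48 hours with compound, following overnight attachment.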

Experiment [7] can be described thus: Confirmatory screen GU Rhodamine qHTS for Zika virus inhibitors qHTS (AID 1347157). Also: potency is read from the fitted curve at half-maximal effect; nearly all actives have a fitted effect of over 70% in size. The source says:
Avindra Nath, Ph.D., National Institute of Neurological Disorders and Stroke (NINDS), Bethesda, MD
Radhakrishnan Padmanabhan, Ph.D., Georgetown University (GU), Washington D.C.
Zika Virus causes congenital defects, including microcephaly and is associated with Guillain-Barre syndrome, eningoencephalitis and myelitis in infected adult. […] Using a target-based approach, we hope to establish a screening paradigm to uncover novel, cell-active NS2B-NS3 protease (Zika Virus) specific inhibitors from NCATS' collection of small molecules using qHTS.
Four assay panel was created to identify potential Zika Virus inhibitors. […]
Briefly, 3 microL of enzyme (25 nM final concentration), in assay buffer (10 mM Tris-HCl pH 8.0 with 0.01% Tween 20) were dispensed into a 1,536-well solid-bottom black plate (Greiner Bio One, Monroe, NC). […] Plates were then immediately read on a ViewLux High-throughput CCD imager (PerkinElmer, Waltham, MA) equipped with FITC fluorescence optics (480(20) nm excitation, 540(25) nm emission), then incubated (room temperature, protected from light) for 15 minutes (~15% conversion). The change in fluorescence intensity over the 15-minute reaction period was normalized against no-inhibitor and no-enzyme controls and the resulting percent inhibition data were fitted to a 4-parameter Hill equation. […]

The nature of experiment [8]: ZIKV-mCherry secondary qHTS for Zika virus inhibitors (AID 1347158). Also: potency is read from the fitted curve at half-maximal effect. The procedure, abridged: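 Read-out is percent infection: mCherry-positive Vero cells (nuclear-proximal intensity >450 RFU, 3 SD above negative controls) counted by high-content imaging of Hoechst-stained, PFA-fixed wells after 48-72 h with ZIKV-mCherry at MOI 1 and compound.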
A short description of experiment [9]: HepG2 cells viability qHTS for Zika virus inhibitors (AID 1347168). The procedure, abridged:
as §1

The test system of experiment [10] is Zika virus NS2B-NS3 protease (linked construct). Description: Primary screen NINDS Rhodamine qHTS for Zika virus inhibitors (AID 1347160). Also: nearly all actives have a fitted effect of over 55% in size. The procedure, abridged:
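Single-chain NS2B-NS3 protease, 25 nM, pH 8.0; compounds preincubated 15 min. Activity: Rhodamine110 release from 1.5 microM substrate over 15 min, room temperature, data fitted to 4-parameter Hill.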

Sequence of Lysine-specific demethylase 5B (Homo sapiens) (Q9UGL1 whole entry, looked up): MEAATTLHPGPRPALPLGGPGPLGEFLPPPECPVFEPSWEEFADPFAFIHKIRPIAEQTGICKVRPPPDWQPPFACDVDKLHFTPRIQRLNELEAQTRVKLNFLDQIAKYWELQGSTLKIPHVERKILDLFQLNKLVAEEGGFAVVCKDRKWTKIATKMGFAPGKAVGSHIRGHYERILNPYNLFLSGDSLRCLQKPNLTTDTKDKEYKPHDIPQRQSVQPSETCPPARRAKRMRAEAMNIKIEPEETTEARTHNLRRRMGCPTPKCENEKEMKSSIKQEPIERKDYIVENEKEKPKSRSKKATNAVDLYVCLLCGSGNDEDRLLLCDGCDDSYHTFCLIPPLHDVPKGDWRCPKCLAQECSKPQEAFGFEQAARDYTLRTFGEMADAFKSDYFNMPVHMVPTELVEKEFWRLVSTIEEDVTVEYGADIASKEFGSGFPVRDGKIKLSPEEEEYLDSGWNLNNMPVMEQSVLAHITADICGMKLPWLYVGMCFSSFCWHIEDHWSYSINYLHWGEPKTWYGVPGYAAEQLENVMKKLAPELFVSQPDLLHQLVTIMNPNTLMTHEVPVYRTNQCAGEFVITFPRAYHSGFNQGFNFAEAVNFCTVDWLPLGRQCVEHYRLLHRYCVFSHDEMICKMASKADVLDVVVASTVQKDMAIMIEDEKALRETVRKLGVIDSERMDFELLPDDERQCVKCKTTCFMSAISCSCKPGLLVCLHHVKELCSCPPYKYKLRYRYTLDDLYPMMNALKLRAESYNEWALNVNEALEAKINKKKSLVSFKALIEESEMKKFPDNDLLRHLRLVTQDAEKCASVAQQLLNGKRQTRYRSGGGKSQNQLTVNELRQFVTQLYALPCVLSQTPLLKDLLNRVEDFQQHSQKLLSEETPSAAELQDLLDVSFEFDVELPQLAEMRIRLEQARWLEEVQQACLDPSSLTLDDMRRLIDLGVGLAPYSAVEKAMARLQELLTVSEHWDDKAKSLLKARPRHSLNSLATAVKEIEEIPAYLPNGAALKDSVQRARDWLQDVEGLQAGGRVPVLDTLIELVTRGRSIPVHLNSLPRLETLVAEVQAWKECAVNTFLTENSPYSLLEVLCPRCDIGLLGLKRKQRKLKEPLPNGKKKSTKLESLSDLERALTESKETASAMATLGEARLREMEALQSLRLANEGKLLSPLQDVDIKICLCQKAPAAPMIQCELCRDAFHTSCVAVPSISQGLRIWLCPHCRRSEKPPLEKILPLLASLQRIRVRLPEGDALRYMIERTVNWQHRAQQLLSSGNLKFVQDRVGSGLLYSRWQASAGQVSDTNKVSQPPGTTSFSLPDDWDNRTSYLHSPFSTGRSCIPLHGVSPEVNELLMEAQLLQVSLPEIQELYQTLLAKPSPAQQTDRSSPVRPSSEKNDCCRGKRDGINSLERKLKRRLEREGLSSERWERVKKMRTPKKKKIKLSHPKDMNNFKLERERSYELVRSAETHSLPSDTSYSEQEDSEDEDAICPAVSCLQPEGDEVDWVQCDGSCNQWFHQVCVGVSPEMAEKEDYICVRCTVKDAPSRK

Consider `NC(N)=NC(N)=Nc1cccc(Cl)c1`, for which, in [1], the Potency entry is “inactive”.
In the case of `c1ccc2nc(C3=NCCN3)ccc2c1`, the Potency result in experiment [1] is “inactive”.
On the same count and under the same terms, in the case of `CNc1cc(NS(=O)(=O)c2ccc(N)cc2)nc(NC)n1` it was “inactive”.
In the case of `CCCCCCCC/C=C\CCCCCCCC(=O)NCCc1ccc(O)c(O)c1`, the Potency is 16.8 µM (active) in experiment [1]; 19.6 µM (active) in experiment [2]; 1.12 µM (active) in [3]; 3.16 µM (active) in [4]; 8.27 µM (active) in experiment [6]. Besides, in [5], the activity, negative = inhibition is -22.3%.
In the case of `CN1CCN(c2nc3cc(C(F)(F)F)ccc3n3cccc23)CC1`, the Potency entry in experiment [1] was “inactive”.
Still for that read-out and setting: the value for `S=C(S)N1CCCC1` was “inactive”.
On to `O=C1Nc2ccc(I)cc2/C1=C/c1cc(Br)c(O)c(Br)c1`, for which the Potency result in experiment [1] was “inactive”. The Potency in [3] was 89.1 µM (active); in experiment [4], 2.51 µM (active). Besides, the activity, negative = inhibition in [5] is -25%.
On to `C=C1C(=O)O[C@@H]2[C@H]3O[C@]3(C)CCC=C(C)CC[C@@H]12`, for which the Potency result in experiment [1] was “inactive”.
On the same count and under the same terms, the value for `NC1(C(=O)O)CCc2cc(C(=O)O)ccc21` (stereo unspecified) was “inactive”.
With `CC(C)Cn1c(=O)n(C)c(=O)c2[nH]cnc21`, the Potency result in experiment [1] is “inactive”. Besides, the activity, negative = inhibition in experiment [5] is -4.21%.
For `Cn1c(=O)c2[nH]c(C3CCCC3)nc2n(C)c1=O`, in experiment [1], the Potency entry is “inactive”.
On the same count and under the same terms, in the case of `NC[C@@H]1O[C@H](c2ccccc2)Cc2c1ccc(O)c2O` it was “inactive”.
For the compound `Cc1nc(N=Nc2ccc(S(=O)(=O)O)cc2S(=O)(=O)O)c(COP(=O)(O)O)c(C=O)c1O`, the Potency entry in experiment [1] and in [8] was “inactive” each time. For the same compound, the Potency in experiment [7] was 7.94 µM (active); in [3], 39.8 µM (active); in [4], 3.98 µM (active). Moreover, the activity, negative = inhibition in experiment [5] is -11.6%.
Turning to `CC(C)(C)NCC(O)COc1cccc2[nH]c(=O)[nH]c12` (stereo unspecified), the Potency result in experiment [1] is “inactive”.
Still for that read-out and setting: in the case of `COc1cc(CC(=O)O)ccc1O` it was “inactive”; in that of `Cc1nc2c(OCc3ccccc3)cccn2c1CC#N`, “inactive”; in that of `O=c1[nH]c(=O)c2nc3ccccc3nc2[nH]1`, “inactive”.
Still for that read-out and setting: in the case of `COc1ccccc1N1CCN(CCCCN2C(=O)c3ccccc3C2=O)CC1` it was “inactive”; in that of `NC1C=CC=C(C(=O)O)C1` (stereo unspecified), “inactive”.
For `CCCn1c(=O)c(C)cn2nc(N)nc12`, in experiment [1], the Potency is 26.7 µM (active).
Still for that read-out and setting: the value for `O=C(O)C1=CCCNC1` was “inactive”.
In the case of `COc1ccccc1N1CCN(CCCNc2c(C)c(=O)n(C)c(=O)n2C)CC1`, the Potency result in experiment [1], in experiment [2] and in experiment [6] was “inactive” throughout. Besides, the call in experiment [9] was inactive.
Consider `Nc1nc2ccc(Cl)cc2c2nc(-c3ccco3)nn12`, for which the Potency entry in experiment [1], in experiment [3] and in [6] was “inactive” throughout. For the same compound, the compound was called inactive in experiment [9].
Consider `CCSC(=N)N`, for which, in experiment [1], the Potency entry was “inactive”.
In the case of `C/C(=C\c1ccc(C(=O)O)cc1)c1ccc2c(c1)C(C)(C)CCC2(C)C`, the Potency entry in [1], in experiment [3], in experiment [4] and in [6] was “inactive” throughout. The Potency is 7.94 µM (active) in experiment [8] and 1.56 µM (active) in experiment [2]. In addition, the compound was classed as inactive in [9].
In the case of `Oc1cc2c(cc1O)C(c1ccccc1)CNCC2` (stereo unspecified), the Potency entry in [1] is “inactive”.
As for `CSC(=N)N`, the Potency result in [1] is “inactive”.
Consider `CC(=O)NCCc1c[nH]c2ccc(O)cc12`, for which the Potency result in [1] is “inactive”. Besides, the result in experiment [10] was inactive.
Consider `O=c1[nH]c2ccccc2c2ccccc12`, for which the Potency entry in experiment [1] was “inactive”.
Take `NS(=O)(=O)c1cccc2c1c([N+](=O)[O-])cc1nc(O)c(O)nc12`: in [1], the Potency entry is “inactive”.
`COCc1nc2c([nH]1)c(=O)n(C)c(=O)n2CC(C)C`: the Potency entry in experiment [1] was “inactive”.
As to `Nc1nc2c(cnn2CCc2ccccc2)c2nc(-c3ccco3)nn12`, the Potency result in experiment [1] was “inactive”.
For `N[C@@H](CS(=O)O)C(=O)O`, in [1], the Potency result is “inactive”.
Regarding `C=CCn1c(=O)c2c(nc(-c3ccc(S(=O)(=O)O)cc3)n2C)n(C)c1=O`, in experiment [1], the Potency was 5.32 µM (active).
Still for that read-out and setting: in the case of `NC(=Nc1ccccc1)NC(=O)c1nc(Cl)c(N)nc1N` it was “inactive”.
Consider `O=C(O)c1ccccc1Nc1cccc(OCc2ccc3ccccc3n2)c1`, for which the Potency entry in [1] and in experiment [6] was “inactive” each time. Also, the Potency in [2] is 3.49 µM (active); in experiment [3], 158 µM (active); in experiment [4], 63.1 µM (active). For the same compound, in [5], the activity, negative = inhibition is -2.34%. Also, the compound was classed as inactive in [9].
Take `CCCCCCN(CCCCCC)C(=O)Cc1c(-c2ccc(F)cc2)[nH]c2ccccc12`: the Potency result in experiment [1] was “inactive”.
The same measure, in the same setting: in the case of `COC(=O)[C@H](NC(=O)c1cc(-c2ccccc2)nc2ccccc12)c1ccccc1` it was “inactive”.
For the compound `CC(=O)NNC(=O)N1Cc2ccccc2Oc2ccc(Cl)cc21`, the Potency entry in [1] was “inactive”. Also, in experiment [5], the activity, negative = inhibition was -5.14%.
For `CN1CCc2cc(Cl)c(O)cc2[C@@H](c2ccccc2)C1` the same measures were “inactive” and -3.21%.
For the compound `CC(C)NC[C@H](O)COc1cccc2ccccc12`, the Potency result in [1] was “inactive”. Moreover, the activity, negative = inhibition in experiment [5] is -12%.
For `Cn1cc(C(F)(F)F)nc1-c1ccc(OCC(O)CNCCOc2ccc(O)c(C(N)=O)c2)cc1` (stereo unspecified), the Potency entry in experiment [2] and in experiment [6] was “inactive” each time. In addition, in experiment [5], the activity, negative = inhibition is -27.4%. Also, in [9], the result was inactive.
With `CC(C)NCC(O)COc1ccc(CC(N)=O)cc1` (stereo unspecified), the Potency entry in experiment [1] is “inactive”. Besides, the activity, negative = inhibition in [5] was -1.35%.
Turning to `Cc1cccc(C(=O)NCN2CCN(c3ccccc3C#N)CC2)c1`, the Potency entry in experiment [1] and in [6] was “inactive” each time. In addition, the compound was classed as inactive in experiment [9].
